CHO-K1 Ca PAM = nonselective calcium activators in parental CHO-K1 cells, primary screen, counter-screen for M1 PAM project, cell-based, Fluo-8 calcium fluorescence, full deck, 1536-well | ATP EC20; 0% at ATP EC20, 100% at ATP max | hit rate 0.02% among 360,000 | AID 602247, 2012 | activation, % at 3 µM;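 active means activation above the run cutoff, the mean activation of all test compounds plus 3 SD, cut at about 40% in these data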;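 further: peak over basal fluorescence ratio in a 140 s read after ATP addition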
CHRM1 PAM = human M1 muscarinic receptor positive allosteric modulators, primary screen, CHO-K1 cells, Fluo-8 calcium fluorescence, 1536-well. CHO-K1 hM1, ACh EC20; 0% = ACh EC20, 100% = maximal ACh. activation, % at 3 µM. Muscarinic acetylcholine receptor M1 (Homo sapiens), P11229. hit rate 0.088% among 360,000; in the data active means activation above about 19%, passing the limit was not always enough
Target sequence (P11229 whole entry, looked up): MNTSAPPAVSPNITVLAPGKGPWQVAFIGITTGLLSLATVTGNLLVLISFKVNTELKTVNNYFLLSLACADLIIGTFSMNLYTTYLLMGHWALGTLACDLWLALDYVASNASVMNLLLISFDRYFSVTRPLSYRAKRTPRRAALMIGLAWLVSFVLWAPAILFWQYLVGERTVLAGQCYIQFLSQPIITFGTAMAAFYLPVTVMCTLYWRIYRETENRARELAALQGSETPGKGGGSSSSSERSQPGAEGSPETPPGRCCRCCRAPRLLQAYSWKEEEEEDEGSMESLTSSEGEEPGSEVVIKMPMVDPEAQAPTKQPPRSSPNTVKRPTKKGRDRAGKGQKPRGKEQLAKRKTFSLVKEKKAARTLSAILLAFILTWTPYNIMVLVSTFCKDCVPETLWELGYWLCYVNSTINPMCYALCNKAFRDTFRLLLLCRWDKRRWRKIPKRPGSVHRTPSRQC
M1 ag parental = counter-screen for M1 agonists: effect in parental CHO-K1 cells; Fluo-8 calcium fluorescence; scaled to maximal ATP response, vehicle zero; activation, % at 3 µM; hit rate 0.48% among 360,000; in the data active means activation above about 15%;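 further: untransfected CHO-K1 host cells lacking M1 receptor as counterscreen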
M1 antag = human M1 muscarinic receptor antagonists, primary screen, CHO-K1 cells, Fluo-8 calcium fluorescence, 1536-well; Muscarinic acetylcholine receptor M1 (Homo sapiens), P11229; CHO-K1 hM1, ACh EC80 antagonist; hit rate 1.3% among 360,000; inhibition, % at 3 µM;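 active means percent inhibition above its own plate's cutoff, namely the mean of that plate's compound wells plus 3 SD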;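 further: peak over basal fluorescence ratio during 140 s after agonist addition; 0% = ACh EC80 plus DMSO and 100% = DMSO alone without agonist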
M1 ag = human M1 muscarinic receptor agonists, primary screen, Fluo-8 calcium fluorescence, CHO-K1 cells, HTS; Muscarinic acetylcholine receptor M1 (Homo sapiens), P11229; CHO-K1 hM1, agonist mode; 0% DMSO, 100% acetylcholine EC100; activation, % at 3 µM; hit rate 0.33% among 360,000; AID 588814, 2011;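 active means activation above the run's mean compound activation plus 3 SD, cut at about 16% in these data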;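 further: peak over basal fluorescence ratio within a 140 s kinetic read after compound addition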
CHO-K1 Ca antag = counter-screen for M1 antagonists: effect in parental CHO-K1 cells; ATP-induced calcium, Fluo-8 fluorescence; inhibition, % at 3 µM; hit rate 0.6% among 360,000; AID 602250;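 active means inhibition above a per-plate cutoff, the plate's mean sample inhibition plus 3 SD, cut at about 24% in these data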;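 further: 0% = DMSO plus EC80 ATP and 100% = DMSO alone without ATP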
Active calls of the source: *; · = no result shown. Hits are enriched below; roughly 2.3% of the tested compounds scored in any of these assays.

SMILES | CHO-K1 Ca PAM | CHRM1 PAM | M1 ag parental | M1 antag | M1 ag | CHO-K1 Ca antag
O=C(NN1C(=O)C2C(c3ccccc3)C=CC(c3ccccc3)C2C1=O)c1ccccc1 (stereo unspecified) | 28 | -27 | 5 | 46* | -11 | -11
Cc1cc(NC(=O)CS(=O)(=O)c2cn(Cc3ccccc3Cl)c3ccccc23)no1 | -2 | -1 | 4 | 7 | 11 | -13
COC(=O)c1cc(S(=O)(=O)NCC2CCN(CCc3cccs3)CC2)cn1C | -14 | 10 | 0 | -2 | -6 | -1
CCCN(CCC)CCCNc1ccc(C(=O)Nc2cccc(OC)c2)cc1[N+](=O)[O-] | 6 | -24 | 1 | 40* | -7 | -15
Cc1ccc(S(=O)(=O)NCc2cn3ccccc3n2)c(C)c1 | -7 | -2 | 1 | 4 | -4 | -8
Clc1ccc(OCCCCN2CCCCC2)cc1 | 0 | -11 | 1 | 16 | -9 | 11
CCOc1ccc(S(=O)(=O)Nc2nc3ccccc3nc2Cl)cc1 | -10 | 2 | 1 | 0 | -3 | -5
CCOc1ccc(NC(=S)NC(=O)/C=C/c2ccc(Br)cc2)c([N+](=O)[O-])c1 | 27 | -5 | 0 | 37* | -3 | -23
COc1ccc(-c2cnnc(N/N=C/c3ccc(O)c(OC)c3)n2)cc1 | -11 | -5 | 1 | 2 | -1 | 35*
O=C(Nc1nc(-c2cc3ccccc3o2)cs1)c1ccc(S(=O)(=O)N2CCCC2)cc1 | -10 | -8 | 2 | 10 | 2 | 17
S=C1NCCN1CC1CCN(CCC23CC4CC(CC(C4)C2)C3)CC1 | -11 | -31 | 0 | 85* | -11 | -7
O=S1(=O)CC=C(CSc2nc3ccccc3[nH]2)C1 | -7 | -19 | 0 | 26* | -11 | 13
COc1ccc(N2CCN(C(CNC(=O)C(=O)NC3CCCC3)c3ccco3)CC2)cc1 (stereo unspecified) | 17 | 15 | 1 | -23 | 0 | -3
S=C(Nc1ccc(Oc2ccccc2)cc1)NC1CCCCC1 | -2 | -13 | 6 | -8 | 1 | 7
Cc1cc(NC(=O)COC(=O)c2n[nH]c3ccccc23)no1 | -8 | 1 | 0 | -1 | -1 | 29*
O=CNCCCc1nc2ccccc2n1Cc1ccccc1 | -7 | 14 | 0 | -6 | -2 | 36*
CC1(C)CC(=O)C=C(Nc2ccc(C(=O)O)cc2)C1 | -6 | -8 | 0 | 3 | -2 | 18
COc1ccccc1C(=O)OCC(=O)NC(C)CCc1ccccc1 (stereo unspecified) | -8 | -5 | 0 | 11 | -5 | -7
Fc1ccc(CCNC(=S)Nc2ccc(F)c(Cl)c2)cc1 | -2 | -18 | 15 | 4 | -8 | 25*
N#C/C(=C(/O)CN1CCCC1)c1nc(-c2ccccc2)cs1 | -3 | 7 | 0 | -6 | -4 | -6
CCOC(=O)c1[nH]c2ccc(Br)cc2c1NC(=O)CCN1CCCC(C)(C)C1 | -7 | -20 | 0 | 90* | -8 | 7
CCCNC(=O)C1(C)CCCN(C(=O)COc2ccc(C(C)(C)C)cc2)C1 (stereo unspecified) | 11 | -4 | 0 | 8 | 0 | -2
CCN1/C(=C/C=C/C=C/C=C/c2sc3ccccc3[n+]2CC)Sc2ccccc21 | 11 | -2 | 0 | 0 | -8 | -8
CCCc1cc2c(cc1N(C)S(=O)(=O)c1ccccc1)OCO2 | 12 | -6 | -1 | 7 | -6 | -14
Cc1nn(Cc2ccccc2)c(Cl)c1/C=C/C(=O)OC(C)C(=O)N1CCCC1 (stereo unspecified) | -6 | -20 | 1 | 37* | -6 | -5
SMILES | CHO-K1 Ca PAM | CHRM1 PAM | M1 ag parental | M1 antag | M1 ag | CHO-K1 Ca antag
C[C@H](NC(=O)c1nc[nH]c1C(=O)NCc1ccc(CNC(=O)OC(C)(C)C)cc1)C(=O)OCc1ccccc1 | -5 | -21 | 12 | 45* | -1 | 9
O=C(NCC1CCCO1)C(C(=O)c1ccc(F)cc1)n1ccccc1=O (stereo unspecified) | -7 | -6 | 0 | 6 | -3 | 31*
O=C(CCCNc1ccccc1)N/N=C/c1cccs1 | 11 | 4 | 0 | -6 | -6 | -6
CCC(C(=O)NCc1cccnc1)n1nc(C)n2c(cc3occc32)c1=O (stereo unspecified) | 7 | 2 | 0 | -3 | -6 | -2
CN1CCN(C(=O)/C(=C\c2ccccc2)c2ccccc2)CC1 | 6 | -26 | 0 | 99* | -6 | 5
C/C(Cn1nc([N+](=O)[O-])cc1C)=N\NC(=O)c1ccc(O)cc1O | 23 | 7 | 2 | -9 | -5 | -24
COc1ccc(NC(=O)c2ccc(Cl)c(S(=O)(=O)N3CCc4ccccc4C3)c2)cn1 | 21 | -10 | 9 | 18* | 3 | 2
O=C(C1CCN(S(=O)(=O)c2ccc(Cl)cc2)CC1)N1CCC1 | 9 | 3 | 0 | 0 | -3 | -1
O=C(NCc1ccc(F)cc1)C(c1ccccc1)N(C(=O)c1csnn1)c1ccccc1 (stereo unspecified) | -3 | -20 | 7 | 29* | -9 | -3
O=[N+]([O-])c1ccc(CSc2nc3ccccc3o2)cc1 | -8 | 5 | -1 | -13 | -3 | 11
CC1(C(=O)NS(=O)(=O)C2CC2)CCN(C(=O)C2(c3ccc(Cl)cc3)CCCC2)C1 (stereo unspecified) | 22 | 11 | 4 | -15 | -2 | -1
COc1ccc(NC(=O)CCN2CCN(S(=O)(=O)c3ccc(C(C)C)cc3)CC2)cc1 | 21 | 5 | 18* | -6 | 3 | -38
COC(=O)C1CCN(C(c2ccc(OC)c(OC)c2)c2sc3nc(C)nn3c2O)CC1 (stereo unspecified) | 20 | -8 | 5 | 36* | 1 | 8
CCOC(=O)C1=C(C)NC(=O)NC1c1ccc(N(CC)CC)cc1 (stereo unspecified) | 0 | -24 | 0 | 30* | -12 | -2
O=C(CN1CCCCCC1)Nc1ccccc1Oc1ccccc1 | 16 | -26 | 0 | 41* | -9 | -18
CC(=O)c1ccccc1OCCOCCOc1ccccc1C(C)=O | -1 | -9 | 9 | 4 | -6 | 0
CCCCCSc1nnc(N)s1 | 18 | 27* | 0 | -20 | -2 | -2
O=C(Nc1ccccc1F)N1CCc2ccccc2C1 | -1 | 4 | 2 | -7 | -3 | -3
